Measured values reported in PubChem BioAssay (NCATS).
Records with an inconclusive call do not appear. Activity calls are given as the source filed them. Calls follow the shape of the dose curve; as a rule, active = well fitted curve in the direction sought with a large enough effect; inconclusive = small, poorly fitted or top-dose-only effect, or another doubt; inactive = no such curve, though single readings can be large; an effect the other way counts as inactive or inconclusive.

Experiments:
[1] = P-glycoprotein substrates identified in KB-8-5-11 adenocarcinoma cell line, qHTS therapeutic library screen (AID 1346987); details: outcome: dose series up to 44.5 µM; also: series mostly up to about 44 µM; nearly all actives have a fitted effect of over 65% in size
Summary of the method: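 KB-8-5-11: colchicine-selected sub-line of KB-3-1 over-expressing P-gp; assay medium lacked colchicine. 72 h drug exposure at 37 degree C, CellTiter-Glo.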

[2] = NS1 protein of Zika virus - qHTS assay to identify small molecule inhibitors in human HEK 293 cells (AID 1347053); also: series mostly up to about 46 µM; nearly all actives have a fitted effect of over 55% in size
Summary of the method: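 HEK 293; 20 h pre-culture, 37 C/5% CO2; cpd 1 h pre-infection; ZIKV MR766, MOI = 0.5, 24 h, 37 C; TR-FRET NS1 readout (two anti-NS1 Abs); norm. to no-virus vs infected.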

[3] = qHTS of pediatric cancer cell lines to identify multiple opportunities for drug repurposing: Primary screen for TC32 cells (AID 1347089); also: nearly all actives have a fitted effect of over 60% in size
Summary of the method: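 Luminescent CellTiter-Glo read-out of metabolically active TC32 cells after 48 h compound exposure. Primary: MIPE 11-point, 0.78 nM–46 µM; NPC 8-point, 0.59 nM–46 µM. Confirmatory: 11-point dilutions.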

[4] = qHTS of pediatric cancer cell lines to identify multiple opportunities for drug repurposing: Primary screen for DAOY cells (AID 1347090); also: series mostly up to about 46 µM; nearly all actives have a fitted effect of over 55% in size
Summary of the method: (§1)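 Viability measured as metabolically active cells via CellTiter-Glo luminescence following 48 hours of compound exposure, 11-point dilutions in confirmatory testing. 500-1,000 cells/well plated 5 hours before dosing; controls were DMSO and 2.3 µM bortezomib.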

[5] = qHTS of pediatric cancer cell lines to identify multiple opportunities for drug repurposing: Primary screen for SJ-GBM2 cells (AID 1347091)
Summary of the method: as §1

[6] = qHTS of pediatric cancer cell lines to identify multiple opportunities for drug repurposing: Primary screen for A673 cells (AID 1347092); also: nearly all actives have a fitted effect of over 45% in size
Summary of the method: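 A673 cells (500-1,000 cells/well in growth media) were pre-incubated 5 h at 37 degrees C, then exposed to compounds for 48 h. Viability was read as CellTiter-Glo luminescence; concentration-response curves came directly from the primary screen.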

[7] = qHTS of pediatric cancer cell lines to identify multiple opportunities for drug repurposing: Primary screen for SK-N-MC cells (AID 1347093); also: series mostly up to about 46 µM
Summary of the method: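 Metabolically active cells were quantified by ATP-dependent luminescence (CellTiter-Glo, 15 min at room temperature) following 48 h treatment. Cells had been plated at 500-1,000 per well and settled for 5 h beforehand.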

[8] = qHTS of pediatric cancer cell lines to identify multiple opportunities for drug repurposing: Primary screen for BT-37 cells (AID 1347094); also: series mostly up to about 57 µM
Summary of the method: (§2)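 Cells seeded at 500-1,000 cells/well in growth media, rested 5 hours at 37 degrees C, 5% CO2, then dosed; MIPE compounds at 11-point (from 0.78 nM) and NPC at 8-point (from 0.59 nM) final concentrations. Viability by CellTiter-Glo luminescence after 48 hours.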

[9] = qHTS of pediatric cancer cell lines to identify multiple opportunities for drug repurposing: Primary screen for NB-EBc1 cells (AID 1347095)
Summary of the method: as §2

Measured: Potency

COc1cc(C(=O)NCCCCCC(=O)O)cc(OC)c1OC
inactive: all assays above

NC(=O)CCCCC1CCSS1 (stereo not given)
inactive: all assays above

COC(=O)c1cccnc1
inactive: all assays above

CC(=O)Oc1cccc(C)c1
inactive: all assays above

Cc1cc(NC(=O)C2=C(O)c3ccccc3S(=O)(=O)N2C)no1
inactive: all assays above

CC(=O)OCC(COC(C)=O)OC(C)=O
inactive: all assays above

Cc1cc(-n2nc3ccc(Cl)cc3n2)c(O)c(C(C)(C)C)c1
inactive: all assays above

COc1ccc(C(=O)N2CCN(CC(=O)N3CCOCC3)CC2)cc1
inactive: all assays above

CC(=O)OC[C@H]1O[C@@](COC(C)=O)(O[C@H]2O[C@H](COC(C)=O)[C@@H](OC(C)=O)[C@H](OC(C)=O)[C@H]2OC(C)=O)[C@@H](OC(C)=O)[C@@H]1OC(C)=O
inactive: all assays above

C/C=C/C(=O)N(CC)c1ccccc1C
inactive: all assays above

CCOc1ccc(C(=O)OCCN(CC)CC)cc1
inactive: all assays above

NS(=O)(=O)c1ccc(C(=O)O)cc1
inactive: all assays above

O=C(O)c1ccccc1OP(=O)(O)O
inactive: all assays above

O=C(O)c1ccc[n+]([O-])c1
inactive: all assays above

CC(C)(C)C(=O)OCOC(=O)[C@@H]1N2C(=O)[C@@H](NC(=O)[C@H](N)c3ccccc3)[C@H]2SC1(C)C
inactive: all assays above

O=C(/C=C/c1ccc(O)c(O)c1)O[C@@H]1C[C@@](OC(=O)/C=C/c2ccc(O)c(O)c2)(C(=O)O)C[C@@H](O)[C@@H]1O
inactive: all assays above

Cn1cc(C(=O)[C@@H]2CCc3nc[nH]c3C2)c2ccccc21
inactive: all assays above

CN1C(C)(C)CCCC1(C)C
inactive: all assays above

CCCCCCCCCCC(CO)CCCCCCCC (stereo not given)
inactive: all assays above

CC[N+](C)(CC)CCOC(=O)C1c2ccccc2Oc2ccccc21
inactive: all assays above

CC(=O)NS(=O)(=O)c1ccc(N)cc1
inactive: all assays above

O=C(NCCCN1CCOCC1)c1ccc(Cl)cc1
inactive: all assays above

C[n+]1ccccc1/C=N/O
inactive: all assays above

COc1ccc(-c2cc(=O)c3c(O)cc(O[C@@H]4O[C@H](CO[C@@H]5O[C@@H](C)[C@H](O)[C@@H](O)[C@H]5O)[C@@H](O)[C@H](O)[C@H]4O)cc3o2)cc1O
inactive: all assays above

CN(C(=O)c1c(O)c2ccccc2n(C)c1=O)c1ccccc1
inactive: all assays above
